TEAD-YAP block – TEAD-YAP interaction inhibition. HEK-TIYL cells, TEAD-Gal4/YAP UAS-luciferase luminescence. inhibition, % at 9.12 µM. hit rate 1.4% among 640,000. AID 1259422; in the data active = inhibition above about 32%;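 note: 0% = median of test compound wells and 100% = reference inhibitor wells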
MITF inh – human MITF inhibition, primary screen | O75030 | AlphaScreen MITF homodimerization, bead proximity signal | inhibition, % at 2.6 µM | hit rate 0.91% among 650,000; in the data active = inhibition above about 50%;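 note: 0% = vehicle wells with protein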
GPR151 ag – human GPR151 activation; activation, % at 11.2 µM; PathHunter beta-arrestin GPR151 cells, luminescence; AID 1508602; Q8TDV0; hit rate 1% among 650,000; in the data active = activation above about 4.9%;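 note: 0% = median of compound wells and 100% = cells with positive control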
Target sequence (Q8TDV0 whole entry, looked up): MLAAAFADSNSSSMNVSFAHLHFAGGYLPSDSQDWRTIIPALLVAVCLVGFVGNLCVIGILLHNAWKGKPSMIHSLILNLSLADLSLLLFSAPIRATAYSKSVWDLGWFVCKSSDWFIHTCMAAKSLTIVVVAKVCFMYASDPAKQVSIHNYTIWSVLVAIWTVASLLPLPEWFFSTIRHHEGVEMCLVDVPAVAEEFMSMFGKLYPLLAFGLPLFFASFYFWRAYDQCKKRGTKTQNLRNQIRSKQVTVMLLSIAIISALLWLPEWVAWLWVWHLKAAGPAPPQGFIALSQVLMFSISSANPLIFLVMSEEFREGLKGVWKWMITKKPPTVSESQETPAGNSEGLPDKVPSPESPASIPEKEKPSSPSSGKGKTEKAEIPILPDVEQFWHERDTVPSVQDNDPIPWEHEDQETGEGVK
FBW7 activator – human FBW7 E3 ligase activation, primary screen. normalized activity (activation), % at 26.1 µM. AlphaScreen FBW7–phospho-cyclin E peptide binding, activator screen. hit rate 0.13% among 650,000. Q969H0; in the data active = normalized activity above about 1.9%;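 note: purified mutant Fbw7 with reduced substrate affinity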
MITF inh conf – confirmation of human MITF inhibitors; shares compounds with MITF inh; AlphaScreen MITF homodimerization, biotin/His-MITF beads; inhibition, % at 2.6 µM; hit rate 16% among 4,700; AID 1259372;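 active = inhibition above a cutoff derived from the DMSO control wells, cut at about 28% in these data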;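 note: 0% = MITF dimer wells with DMSO only; inhibitors lower the bead chemiluminescence by keeping MITF from dimerizing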
AlphaScreen intf2 – counter-screen: compounds optically interfering with AlphaScreen | hit rate 7.6% among 4,700 | shares compounds with MITF inh | inhibition, % at 2.6 µM | AID 1259376 | LysRS AlphaScreen counterscreen, signal interference, triplicate;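 active = inhibition above a cutoff derived from the DMSO control wells, cut at about 30% in these data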
* marks the source's active call; other numbers are inactive results; x = not tested or not shown. In the library only some 3.5% were active in any assay of this set; here they are far more common.

SMILES	TEAD-YAP block	MITF inh	GPR151 ag	FBW7 activator	MITF inh conf	AlphaScreen intf2
Cc1ccc(/C=C(\C#N)C(=O)Nc2c(Cl)cccc2Cl)o1	-14	74*	-2	0	5	18
COc1cccc(CN2CCN(C(=O)Nc3cccc(Cl)c3)CC2)c1	-6	51*	-1	0	3	10
Fc1cccc(F)c1CNCC1NCCc2ccccc21 (centres undefined)	8	78*	1	0	-3	9
COc1ccc(-c2nc3cc(NC(=S)NC(=O)c4ccc(Cl)cc4)ccc3o2)cc1OC	-8	22	-1	2	x	x
Cc1ccc(C2=NNC(c3ccncc3)S2)cc1 (centres undefined)	-12	8	-1	0	x	x
COc1ccc(CCNc2nc(Nc3cnccn3)nc3c2ncn3C2CCCCC2)cc1	14	-8	-1	0	x	x
C=CCc1cc(C)ccc1OCCCN1CCOCC1	5	72*	4	0	-12	38*
FC(F)(F)c1ccccc1CN1CCN(Cc2cccc(Cl)c2)CC1	-6	69*	1	0	18	22
CN(C)c1cccc(Nc2nc3ncnc(NCCCN4CCCC4=O)c3[nH]2)c1	-3	53*	2	0	4	15
O=C(C1CCCN(Cc2ccco2)C1)N1CCCCCC1 (centres undefined)	2	54*	3	0	5	-2
COC(=O)c1c(NC(=O)c2ccccc2F)sc(C(=O)N2CCCCC2)c1C	-4	-7	1	0	x	x
O=S(=O)(Cc1ccc(Cl)cc1)N1CCN(Cc2ccccc2)CC1	-1	0	1	1	x	x
COc1ccc(CN2CCN(Cc3ccccn3)CC2)c(OC)c1OC	-7	59*	0	0	12	18
CC(=O)c1ccc(-c2ccc(/C=C/[N+](=O)[O-])o2)cc1	-12	69*	0	0	56*	31*
CCOc1ccccc1/C=N\NC(=O)c1ccco1	-42	70*	0	0	2	9
O=C(c1ccc([N+](=O)[O-])cc1)N1CCN(C2C3CC4CC(C3)CC2C4)CC1 (centres undefined)	5	24	0	0	x	x
OCCN1CCN(Cc2ccc(Br)s2)CC1	1	59*	0	0	-2	5
Fc1ccc(CN2CCN(Cc3ccc4ccccc4c3)CC2)cc1	-7	79*	1	0	20	14
O=C(Cc1ccc(Cl)cc1)Nc1ccc2nn(-c3ccccc3)nc2c1	-1	6	0	0	x	x
O=S(=O)(Nc1cc(Cl)ccc1Cl)c1cc(Cl)ccc1Cl	8	-11	-1	0	x	x
O=[N+]([O-])c1ccccc1S(=O)(=O)N1CCN(CC2CC=CCC2)CC1 (centres undefined)	2	31	1	0	x	x
C/C=C/c1ccc(OCCn2cncn2)c(OC)c1	-5	55*	0	0	13	17
O=C(CCC1CCCCC1)Nc1nc2ccccc2s1	-32	92*	1	0	7	11
O=C(CNCCc1ccc2c(c1)OCCO2)N1CCc2ccccc21	7	51*	0	0	-3	7
Clc1ccccc1OCCCCN1CCNCC1	-6	54*	-1	0	-6	-7
SMILES	TEAD-YAP block	MITF inh	GPR151 ag	FBW7 activator	MITF inh conf	AlphaScreen intf2
COC(=O)c1c(NC(=O)c2ccc(S(=O)(=O)N(C)C)cc2)sc2c1CCN(C(C)=O)C2	4	7	1	0	x	x
CN(C)CCNC(=O)c1csc2c1CCCCC2	-5	2	0	0	x	x
COc1ccccc1NC(=O)CCSCCC(=O)Nc1ccccc1OC	3	-11	-1	0	x	x
Cc1ccc(NC(=O)C2C3C=CC4(O3)C2C(=O)N(CCC2=CCCCC2)C4C(=O)NC2CCCCC2)cc1 (centres undefined)	-8	-3	0	0	x	x
Cc1ccc(OCCCN2CCNCC2)c(Br)c1	-17	69*	-1	0	8	-3
C=CCNS(=O)(=O)c1cc(C(=O)Nc2cc(Cl)cc(Cl)c2)ccc1F	-16	-9	-2	0	x	x
CCOC(=O)CCCC/C(=N\O)c1[nH]c(=O)[nH]c1C	-7	99*	0	-1	97*	65*
COCCNC(=O)C1CCN(Cc2cc(OC)ccc2OC)CC1	7	35	-2	0	x	x
CCCNc1nc(N2CCN(c3ccccn3)CC2)nc2c1ncn2-c1ccsc1	12	8	2	0	x	x
COc1ccc(CN2CCN(Cc3ccc(C)cc3)CC2)cc1OC	8	67*	0	0	7	-7
O=S(=O)(c1ccc2ccccc2c1)N1CCN(Cc2ccccc2Cl)CC1	-8	58*	0	0	-36	11
CCCCNCCOCCOc1ccc(Cl)cc1	-3	80*	2	0	-8	-4
O=C(NCCN1CCCC1)C1(S(=O)(=O)c2ccc(Cl)cc2)CC1	5	0	1	0	x	x
FC(F)SCc1ccc(CNC2CCN(Cc3ccccc3)CC2)o1	1	54*	1	0	15	19
O=Cc1cc(Cl)ccc1OCCCN1CCN(Cc2ccccc2)CC1	-4	57*	0	0	5	10
CCn1c(N2CCC(C(=O)NCCO)CC2)nc2ccccc21	-2	0	0	0	x	x
Cc1cc(C)cc(NC(=O)c2cnn3cccnc23)c1	-39	-3	-1	0	x	x
COC(=O)N/N=C\c1ccc(OC(=O)c2ccco2)cc1	-2	5	-4	1	x	x
COc1ccc(C2(NC(=O)CCn3cncn3)CCCCC2)cc1	5	7	0	1	x	x
Cc1cc(C)cc(C(=O)O/N=C(\N)c2cccnc2)c1	-10	56*	0	0	-20	-2
COc1cccc(C2C(C(=O)N3CCCCC3)=C(C)Nc3nc4ccccc4n32)c1 (centres undefined)	2	-2	0	0	x	x
C=CCc1cc(C)ccc1OCCNC(C)C	10	88*	0	0	-19	-3
O=C1CSC(c2ccc([N+](=O)[O-])cc2)N1C1CCCCC1 (centres undefined)	-14	-4	1	0	x	x
Cc1ccc([N+](=O)[O-])cc1S(=O)(=O)NCCc1c(C)[nH]c2ccccc12	1	-2	1	0	x	x
c1ccc(-c2ccccc2OCCCN2CCNCC2)cc1	-2	64*	-1	0	-2	10
CN(CCOC(=O)/C=C/c1ccco1)Cc1ccccc1	2	68*	-2	0	62*	9
COc1ccccc1CNc1cc(C)nc2nc(C)nn12	-9	-1	0	0	x	x
Cc1nonc1OC(C)CNCCNc1ccc([N+](=O)[O-])cc1 (centres undefined)	6	11	0	0	x	x
CCOC(=O)C1=C(C)N=c2s/c(=C\c3ccc(OC)cc3OC)c(=O)n2C1c1ccc2c(c1)OCO2 (centres undefined)	-8	-11	-2	0	x	x
CCCS(=O)(=O)N1CCN(Cc2ccc(OCc3ccccc3)c(OC)c2)CC1	-4	64*	0	0	7	9

Source: PubChem BioAssay (The Scripps Research Institute Molecular Screening Center)
